Source: the supplement of paper PMC8387472

How the values were obtained:
Assay in all cases: fraction of edited reads among all mapped reads; higher = more Cas9 editing
Settings in all cases: mESC; 2uM; 72 h treatment, harvest day 5
[1] = compound: CC(=O)O/N=C1\C(=O)N(Cc2cc(Cl)ccc2Cl)c2ccc(Cl)cc21
[2] = compound: CC(C)(C#N)c1ccc(N2C(=O)OCc3cnc4ccc(-c5cnc6ccccc6c5)cc4c32)cc1
[3] = compound: CCCCOc1c(C(=O)c2c(F)cc(C)cc2F)c[nH]c2nncc1-2
[4] = compound: CCN1CCN(CC(=O)Nc2ccc(-c3cccc4c(=O)cc(N5CCOCC5)oc34)c3sc4ccccc4c23)CC1
[5] = compound: CCc1c2c(nc3ccc(OC(=O)N4CCC(N5CCCCC5)CC4)cc13)-c1cc3c(c(=O)n1C2)COC(=O)[C@]3(O)CC [Irinotecan HCl Trihydrate]
[6] = compound: CCn1c(=O)c(-c2ccc(Cl)cc2Cl)cc2cnc(Nc3ccc(N4CCNCC4)c(F)c3)nc21
[7] = compound: CNc1ccc([N+](=O)[O-])c(Nc2ccc3[nH]ncc3c2)n1
Rifapentine = compound: CO[C@H]1/C=C/O[C@@]2(C)Oc3c(C)c(O)c4c(O)c(c(/C=N/N5CCN(C6CCCC6)CC5)c(O)c4c3C2=O)NC(=O)/C(C)=C\C=C\[C@H](C)[C@H](O)[C@@H](C)[C@@H](O)[C@@H](C)[C@H](OC(C)=O)[C@@H]1C [Rifapentine]
[8] = compound: COc1ccccc1-c1cc(Nc2cccc(CS(N)(=O)=O)c2)ncn1
[9] = compound: C[C@@H]1CN(CC(=O)Nc2ccc3c(c2)Cc2cccc(-c4cc(=O)cc(N5CCOCC5)o4)c2S3)C[C@H](C)O1
[10] = compound: Cc1cc(C)nc(SCC(=O)Nc2ncc(Cc3cccc4ccccc34)s2)n1
[11] = compound: Cc1ccc(C(=O)NCCCCCC(=O)Nc2ccccc2N)cc1
[12] = compound: Cc1cccc(CC(=O)N2CCc3c2ccc(-c2cn(C)c4ncnc(N)c24)c3F)n1
[13] = compound: NC(=O)c1ccc2nc(-c3ccc(Oc4ccc(Cl)cc4)cc3)[nH]c2c1 [Chk 2 inhibitor II (BML-277)]
Tucidinostat (Chidamide) = compound: Nc1cc(F)ccc1NC(=O)c1ccc(CNC(=O)/C=C/c2cccnc2)cc1 [Tucidinostat (Chidamide)]
Pemetrexed = compound: Nc1nc2[nH]cc(CCc3ccc(C(=O)N[C@@H](CCC(=O)O)C(=O)O)cc3)c2c(=O)[nH]1 [Pemetrexed]
[14] = compound: O=C(c1cccc(Cl)c1F)N1CCN(Cc2cccc(Nc3nccs3)n2)CC1
Kenpaullone = compound: O=C1Cc2c([nH]c3ccc(Br)cc23)-c2ccccc2N1 [Kenpaullone]
Genistein = compound: O=c1c(-c2ccc(O)cc2)coc2cc(O)cc(O)c12 [Genistein]
[15] = compound: Nc1ncnc2c1c(-c1cnc3[nH]ccc3c1)nn2C1CCCC1

Row | Target | fraction of edited reads among all mapped reads [1] | fraction of edited reads among all mapped reads [2] | fraction of edited reads among all mapped reads [3] | fraction of edited reads among all mapped reads [4] | fraction of edited reads among all mapped reads [5] | fraction of edited reads among all mapped reads [6] | fraction of edited reads among all mapped reads [7] | fraction of edited reads among all mapped reads (Rifapentine) | fraction of edited reads among all mapped reads [8] | fraction of edited reads among all mapped reads [9] | fraction of edited reads among all mapped reads [10] | fraction of edited reads among all mapped reads [11] | fraction of edited reads among all mapped reads [12] | fraction of edited reads among all mapped reads [13] | fraction of edited reads among all mapped reads (Tucidinostat (Chidamide)) | fraction of edited reads among all mapped reads (Pemetrexed) | fraction of edited reads among all mapped reads [14] | fraction of edited reads among all mapped reads (Kenpaullone) | fraction of edited reads among all mapped reads (Genistein) | fraction of edited reads among all mapped reads [15]
1 | 22.0 (DMSO control at this site: 1-bp insertion 0.573, MH deletion 0.229, edited 0.045) CTGATGGTTGAAGGATTTAGCCGGGGTCCTAGACGCCGGGGTCCTAGACGAAAGGGCCACG | 0.0447 | 0.0542 | 0.0455 | 0.0167 | 0.0664 | 0.0371 | 0.0513 | 0.0926 | 0.0709 | 0.0389 | 0.0884 | 0.0476 | 0.0695 | 0.0586 | 0.0454 | 0.056 | 0.0278 | 0.117 | 0.0556 | –
2 | 4.0 (DMSO control at this site: 1-bp insertion 0.146, MH deletion 0.523, edited 0.125) ACGCCTTAGTGCACGAGTGACGGGATAATGTGGTCTCAGGTAATTGATAGGCTTCCAACTT | 0.157 | 0.149 | 0.155 | 0.0719 | 0.194 | 0.136 | 0.182 | 0.243 | 0.188 | 0.0881 | 0.237 | 0.155 | 0.209 | 0.166 | 0.13 | 0.16 | 0.0959 | 0.306 | 0.175 | 0.15
3 | 28.0 (DMSO control at this site: 1-bp insertion 0.035, MH deletion 0.77, edited 0.142) TGGTTCTTCCTTTGTAGAGAGTGTTCATCTGGGAATCTGGGACTTGGATGAGACAATCATT | 0.171 | 0.174 | 0.171 | 0.0787 | 0.217 | 0.16 | 0.181 | 0.291 | 0.196 | 0.0747 | 0.267 | 0.152 | 0.212 | 0.19 | 0.126 | 0.14 | 0.11 | 0.297 | 0.198 | 0.153
4 | 44.0 (DMSO control at this site: 1-bp insertion 0.181, MH deletion 0.512, edited 0.123) ACACATACCTTCTTCGAGGCAGCCAGCATGATGAGACAGGTCTCCCACAAACACATCGTGT | 0.149 | 0.14 | 0.157 | 0.0618 | 0.202 | 0.138 | 0.17 | 0.251 | 0.195 | 0.111 | 0.232 | 0.141 | 0.191 | 0.167 | 0.124 | 0.138 | 0.11 | 0.265 | 0.167 | 0.124
5 | 42.0 (DMSO control at this site: 1-bp insertion 0.145, MH deletion 0.655, edited 0.132) GGGCTAAACCTATGAGCACAGTAGAACTAAGGGTGGGTGGTGTAGCTAAAGAACTTGACCA | 0.151 | 0.153 | 0.161 | 0.0618 | 0.191 | 0.139 | 0.184 | 0.27 | 0.187 | 0.0909 | 0.241 | 0.15 | 0.193 | 0.167 | 0.115 | 0.127 | 0.107 | 0.251 | 0.18 | 0.135
